Calls of active or inactive are those of the source.
Experiments:
[1] = test system: Plasmodium falciparum Sir2 (PF13_0152, Sir2A); experiment: Plasmodium falciparum Sir2A binding compounds – biochemical, small-molecule microarray, 635 nm fluorescence, primary screen (AID 1098); settings: fluorescence 635 nm, higher = more signal;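 note: score merges spot fluorescence intensity with its signal-to-noise ratio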
[2] = probe aDKK1 binding to arrayed compounds – biochemical, biotinylated probe, 635/667 nm fluorescence, primary screen (AID 1099); settings: small-molecule microarray, higher = more signal;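 note: score merges 667nm spot fluorescence with signal to noise across triplicate slides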
[3] = probe aCHRDL2 binding to arrayed compounds – biochemical, biotinylated probe, 635/667 nm fluorescence, primary screen (AID 1100); settings: small-molecule microarray, higher = more signal
[4] = change in splice reporter luminescence, either direction, cell-based, HEK293, spliceosome inhibition project, primary screen (AID 1101); settings: HEK293 splicing luciferase reporter, 24 h, higher = more signal, called active from +8 up or from −8 down;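 note: HEK293 cells carrying a splicing-competent luciferase reporter gene; test concentration not given here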
[5] = target: Fibroblast growth factor 10 (Homo sapiens) (UniProt O15520); experiment: compounds binding fibroblast growth factor 10 – biochemical, small-molecule microarray, 635 nm fluorescence, primary screen (AID 1102); settings: FGF10 binding, fluorescence 635 nm, higher = more signal
Sequence of Fibroblast growth factor 10 (Homo sapiens) (O15520 whole entry, looked up): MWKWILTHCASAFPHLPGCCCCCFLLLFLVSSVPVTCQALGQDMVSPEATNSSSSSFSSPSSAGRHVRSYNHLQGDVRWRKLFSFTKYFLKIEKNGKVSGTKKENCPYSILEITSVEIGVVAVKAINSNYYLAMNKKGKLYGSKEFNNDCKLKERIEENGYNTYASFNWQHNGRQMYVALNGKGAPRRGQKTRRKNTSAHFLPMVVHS

[6] = test system: glycogen synthase kinase-3 (GSK3A per assay name; protocol says GSK3B); experiment: compounds binding glycogen synthase kinase-3 – biochemical, small-molecule microarray, 635 nm fluorescence, GSK3A, primary screen (AID 1103); settings: fluorescence 635 nm, higher = more signal; note: the record names both GSK3A and GSK3B
[7] = target: Epidermal growth factor receptor (Homo sapiens) (UniProt P00533); experiment: compounds binding epidermal growth factor receptor – biochemical, small-molecule microarray, 635 nm fluorescence, primary screen (AID 1104); settings: EGFR binding, higher = more signal;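 note: score merges 667 nm emission intensity with spot signal to noise over triplicate slides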
Sequence of Epidermal growth factor receptor (Homo sapiens) (P00533 whole entry, looked up): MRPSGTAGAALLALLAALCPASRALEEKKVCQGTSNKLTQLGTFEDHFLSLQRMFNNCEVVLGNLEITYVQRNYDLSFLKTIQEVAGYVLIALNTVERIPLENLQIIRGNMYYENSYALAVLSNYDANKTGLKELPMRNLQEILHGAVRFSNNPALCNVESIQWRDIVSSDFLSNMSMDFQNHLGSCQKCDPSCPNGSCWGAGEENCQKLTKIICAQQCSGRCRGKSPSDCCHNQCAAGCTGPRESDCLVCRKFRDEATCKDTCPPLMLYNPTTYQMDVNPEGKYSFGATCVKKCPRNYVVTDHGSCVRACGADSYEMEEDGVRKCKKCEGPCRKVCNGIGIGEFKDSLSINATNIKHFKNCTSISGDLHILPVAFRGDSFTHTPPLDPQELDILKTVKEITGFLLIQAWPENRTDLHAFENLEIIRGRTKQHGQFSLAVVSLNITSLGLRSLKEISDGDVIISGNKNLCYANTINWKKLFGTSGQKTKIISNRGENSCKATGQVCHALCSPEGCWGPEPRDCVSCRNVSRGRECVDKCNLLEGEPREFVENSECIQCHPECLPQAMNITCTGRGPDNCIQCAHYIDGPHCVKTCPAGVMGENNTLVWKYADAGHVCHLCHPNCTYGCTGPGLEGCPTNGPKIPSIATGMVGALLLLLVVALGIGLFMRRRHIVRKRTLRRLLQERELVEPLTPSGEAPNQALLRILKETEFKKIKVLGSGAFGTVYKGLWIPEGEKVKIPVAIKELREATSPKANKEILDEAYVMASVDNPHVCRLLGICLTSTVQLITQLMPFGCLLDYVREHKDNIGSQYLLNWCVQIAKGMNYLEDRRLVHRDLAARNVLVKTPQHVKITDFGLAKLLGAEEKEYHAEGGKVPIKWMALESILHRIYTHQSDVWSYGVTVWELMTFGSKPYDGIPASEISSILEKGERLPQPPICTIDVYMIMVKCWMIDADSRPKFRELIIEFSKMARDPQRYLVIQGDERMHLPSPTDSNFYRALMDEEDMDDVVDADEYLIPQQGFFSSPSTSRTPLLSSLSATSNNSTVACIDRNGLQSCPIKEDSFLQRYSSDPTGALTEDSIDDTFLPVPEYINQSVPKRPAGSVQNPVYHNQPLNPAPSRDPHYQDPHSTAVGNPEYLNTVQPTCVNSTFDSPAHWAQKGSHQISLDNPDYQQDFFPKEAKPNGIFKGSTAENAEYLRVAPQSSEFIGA

[8] = target: Follistatin-related protein 3 (Homo sapiens) (UniProt O95633); experiment: compounds binding follistatin-related protein 3 – biochemical, small-molecule microarray, 635 nm fluorescence, primary screen (AID 1105); settings: FSTL3 binding, higher = more signal;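 note: score merges emission near 667 nm and signal to noise per printed spot across three slides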
Sequence of Follistatin-related protein 3 (Homo sapiens) (O95633 whole entry, looked up): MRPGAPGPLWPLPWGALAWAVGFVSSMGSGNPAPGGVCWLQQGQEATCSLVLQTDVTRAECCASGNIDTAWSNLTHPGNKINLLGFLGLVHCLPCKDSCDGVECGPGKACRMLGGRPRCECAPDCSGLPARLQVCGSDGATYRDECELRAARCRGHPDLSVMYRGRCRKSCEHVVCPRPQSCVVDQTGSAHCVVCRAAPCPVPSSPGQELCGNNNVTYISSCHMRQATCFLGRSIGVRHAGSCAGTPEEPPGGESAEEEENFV

[9] = target: Dickkopf-related protein 1 (Homo sapiens) (UniProt O94907); experiment: small molecules binding DKK1 protein – biochemical, small-molecule microarray, 635 nm fluorescence scan, primary screen (AID 1106); settings: higher = more signal;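 note: score merges emission near 667 nm with signal to noise over three replicate slides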
Sequence of Dickkopf-related protein 1 (Homo sapiens) (O94907 whole entry, looked up): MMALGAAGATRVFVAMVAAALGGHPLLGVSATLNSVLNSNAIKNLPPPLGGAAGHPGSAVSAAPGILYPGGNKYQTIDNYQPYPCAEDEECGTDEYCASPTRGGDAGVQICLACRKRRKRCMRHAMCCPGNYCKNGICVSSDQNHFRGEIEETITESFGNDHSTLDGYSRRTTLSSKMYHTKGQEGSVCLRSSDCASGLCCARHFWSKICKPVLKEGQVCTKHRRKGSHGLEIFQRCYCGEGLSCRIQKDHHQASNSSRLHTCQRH

[10] = test system: Inhibin beta A chain (activin A); experiment: small molecules binding activin A – biochemical, small-molecule microarray, 635 nm fluorescence scan, primary screen (AID 1107); settings: INHBA, higher = more signal;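 note: mouse activin A protein probed at 4.33 µg/mL on printed slides; score merges bound-protein fluorescence near 667 nm with spot signal-to-noise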
[11] = test system: Human papillomavirus type 1a protein E7 (residues 44-93); experiment: small molecules binding HPV E7 44-93 – biochemical, small-molecule microarray, residues 44-93, 635 nm fluorescence, primary screen (AID 1108); settings: fluorescence 635 nm, higher = more signal;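 note: E7 fragment applied at 1 µg/mL in TBST for 1 h at 4 C; score combines spot fluorescence with its signal to noise ratio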
[12] = hepatitis C replication reporter changes, two-sided – Huh7 cells, luciferase reporter, HCV replication inhibitor project, primary screen (AID 1109); settings: Huh7 HCV replicon luciferase reporter, 48 h; higher = more signal;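 note: huh7 hepatoma cells harbouring a luciferase neomycin HCV replicon reporter; luciferase luminescence as measure of HCV replicon replication; test concentration not given here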
[13] = target: Left-right determination factor 2 (Homo sapiens) (UniProt O00292); experiment: small molecules binding LEFTY2 protein – biochemical, small-molecule microarray, 635 nm fluorescence scan, primary screen (AID 1110); settings: higher = more signal
Sequence of Left-right determination factor 2 (Homo sapiens) (O00292 whole entry, looked up): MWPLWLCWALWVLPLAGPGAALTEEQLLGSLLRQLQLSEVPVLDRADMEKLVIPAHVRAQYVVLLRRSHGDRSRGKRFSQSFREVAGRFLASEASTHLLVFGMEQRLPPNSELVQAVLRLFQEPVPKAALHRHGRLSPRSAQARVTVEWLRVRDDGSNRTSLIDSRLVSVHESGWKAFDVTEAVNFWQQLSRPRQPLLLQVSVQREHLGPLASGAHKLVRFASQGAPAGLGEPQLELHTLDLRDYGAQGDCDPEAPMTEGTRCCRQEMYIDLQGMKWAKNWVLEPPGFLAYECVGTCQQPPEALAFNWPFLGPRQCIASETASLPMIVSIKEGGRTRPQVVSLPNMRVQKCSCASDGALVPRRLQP

[14] = target: Calmodulin-1 (Homo sapiens) (UniProt P0DP23); experiment: small molecules binding calmodulin-1 with EGTA – biochemical, small-molecule microarray, Cy5-labelled CALM1, profiling panel (AID 1111); settings: Cy5-CALM1 binding fluorescence, higher = more signal;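 note: labelled calmodulin applied in Tris saline Tween buffer holding calcium plus EGTA and DTT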
[15] = target: Calmodulin-1 (Homo sapiens) (UniProt P0DP23); experiment: small molecules binding Ca-loaded calmodulin-1 – biochemical, small-molecule microarray, Cy5-labelled CALM1, plus calcium, artefact control for SMM control-protein annotation, profiling panel (AID 1112); settings: Cy5-CALM1 binding fluorescence, higher = more signal;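 note: score merges spot fluorescence with signal to noise from triplicate slides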
[16] = probe aWnt5a binding to arrayed compounds – biochemical, biotinylated probe, 635/667 nm fluorescence, primary screen (AID 1113); settings: small-molecule microarray, higher = more signal;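 note: score merges 667 nm fluorescence intensity with signal-to-noise per printed feature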
[17] = probe aShh binding to arrayed compounds – biochemical, biotinylated probe, 635/667 nm fluorescence, primary screen (AID 1114); settings: small-molecule microarray, higher = more signal;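 note: probe is biotin-labelled aShh protein from a stem cell growth factor screen; measures binding of labelled protein to compounds printed on the slide; score merges feature fluorescence at 667 nm with signal-to-noise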
[18] = probe aNog binding to arrayed compounds – biochemical, biotinylated probe, 635/667 nm fluorescence, primary screen (AID 1115); settings: small-molecule microarray, higher = more signal;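 note: probe is biotinylated aNog protein used at 0.15 µg/mL for 1 h at 4 C; z-score combines 667 nm fluorescence of each spot with its signal to noise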
[19] = target: Torsin-1A-interacting protein 1 (Homo sapiens) (UniProt Q5JTV8); experiment: compound microarray binding of lysate hLAP1 – cell lysate, small-molecule microarray, COS7 lysate, 635/667 nm fluorescence, primary screen (AID 1116); settings: 635 nm fluorescence, higher = more signal
Sequence of Torsin-1A-interacting protein 1 (Homo sapiens) (Q5JTV8 whole entry, looked up): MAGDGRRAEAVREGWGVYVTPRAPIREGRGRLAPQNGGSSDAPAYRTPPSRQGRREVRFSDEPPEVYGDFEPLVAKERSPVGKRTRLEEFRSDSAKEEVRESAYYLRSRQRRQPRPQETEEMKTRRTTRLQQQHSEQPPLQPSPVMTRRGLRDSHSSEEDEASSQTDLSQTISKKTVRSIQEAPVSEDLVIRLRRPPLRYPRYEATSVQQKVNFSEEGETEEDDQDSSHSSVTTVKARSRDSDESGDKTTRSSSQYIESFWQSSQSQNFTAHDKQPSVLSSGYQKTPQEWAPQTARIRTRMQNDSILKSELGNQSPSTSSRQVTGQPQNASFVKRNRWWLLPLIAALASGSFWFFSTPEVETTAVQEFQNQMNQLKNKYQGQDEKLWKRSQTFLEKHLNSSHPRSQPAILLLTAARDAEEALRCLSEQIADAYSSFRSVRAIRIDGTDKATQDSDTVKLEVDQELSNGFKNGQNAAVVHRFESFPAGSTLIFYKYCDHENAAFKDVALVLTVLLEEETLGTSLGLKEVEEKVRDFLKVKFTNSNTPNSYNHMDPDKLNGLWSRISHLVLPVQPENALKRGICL

[20] = target: Alpha-bungarotoxin (Bungarus multicinctus) (UniProt P60615); experiment: compounds binding labelled alpha-BTX control protein – biochemical, small-molecule microarray, Alexa647 label, 635/667 nm fluorescence, artefact control for SMM control protein annotation, profiling panel (AID 1117); settings: alpha-BTX-A647 binding fluorescence, higher = more signal
Sequence of Alpha-bungarotoxin (Bungarus multicinctus) (P60615 whole entry, looked up): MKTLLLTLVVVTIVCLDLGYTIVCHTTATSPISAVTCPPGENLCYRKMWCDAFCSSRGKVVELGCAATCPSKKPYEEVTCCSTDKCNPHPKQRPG

SMILES | composite z-score [1] | composite z-score [2] | composite z-score [3] | z-score [4] | composite z-score [5] | composite z-score [6] | composite z-score [7] | composite z-score [8] | composite z-score [9] | composite z-score [10] | composite z-score [11] | z-score [12] | composite z-score [13] | composite z-score [14] | composite z-score [15] | composite z-score [16] | composite z-score [17] | composite z-score [18] | composite z-score [19] | composite z-score [20]
C=CCNC(=O)[C@@H]1[C@H]2C(=O)O[C@H](c3ccccc3)[C@H](c3ccccc3)N2[C@H](c2ccc(O)cc2)[C@@]12C(=O)Nc1ccccc12 | 0.442 | -0.0741 | 0.363 | 0.633 (inactive) | 0.237 | -0.608 | -1.14 | 0.133 | 0.131 | -0.287 | 0.197 | -0.603 | -1.01 | 0.439 | 0.259 | -0.0758 | 0.0756 | 0.955 | -0.0205 | 1.33
COC(=O)C(CC#Cc1ccc2c(c1)[C@]1(C(=O)N2)[C@H](C(N)=O)[C@H]2C(=O)O[C@H](c3ccccc3)[C@H](c3ccccc3)N2[C@@H]1c1ccc(O)cc1)C(=O)OC | 1.12 | -0.608 | -0.0947 | 0.0733 (inactive) | -0.519 | -1.15 | -1.1 | -1.28 | -0.591 | -1.15 | -1.74 | -0.152 | -1.19 | -0.351 | 0.221 | -0.359 | 0.373 | -0.446 | 0.659 | -0.243
CC(C)C(CO)N1C(=O)[C@@H]2C3C(=O)OCCC/C=C\[C@H]3OC23C=CCN(C(C)C)C(=O)[C@@H]13 (stereo not given in full) | 1.86 | -0.191 | 0.481 | -0.895 (inactive) | -0.547 | -0.875 | -1.2 | -0.826 | -0.868 | 0.968 | -0.359 | -0.069 | -0.73 | -0.467 | -0.14 | -0.221 | -0.0035 | 0.0599 | 1.69 | -1.61
COC(=O)C1=CC(c2ccc(CO)cc2)=CC(C2CC2)N(C)C=C1C(=O)OC (stereo not given) | 1.97 | 0.341 | 0.542 | -1.93 (inactive) | 0.17 | -0.373 | -0.125 | -0.172 | 0.466 | 0.606 | -0.139 | -0.748 | -0.246 | 1.52 | 0.454 | -0.0179 | 0.111 | 0.407 | 2.82 | 3.09
O=C1O[C@@H](c2ccccc2)[C@@H](c2ccccc2)N2[C@@H](c3ccc(OCCO)cc3)[C@]3(C(=O)Nc4ccc(C#CC5(O)CCCCCC5)cc43)[C@@H](C(=O)NC[C@H](O)c3ccccc3)[C@H]12 | 1.37 | 0.914 | 0.864 | -0.828 (inactive) | 1.15 | 1.17 | 0.244 | 1.25 | 0.382 | 0.42 | 1.24 | -2.06 | 0.497 | 1.97 | 0.638 | -0.0877 | 0.172 | 1.21 | 1.94 | 2.42
C=CC[C@@H](OC(=O)Nc1ccc(SC)cc1)c1ccc(OCCO)cc1 | 1.28 | 0.271 | 1.29 | -1.83 (inactive) | 0.0292 | -0.381 | -1.4 | -0.805 | -1.42 | -0.148 | -0.318 | 2.1 | -0.952 | -0.0326 | 0.835 | -0.208 | 0.358 | 0.133 | 1.01 | -0.68
CCOC(=O)C[C@H]1[C@H](OC(=O)c2ccc(C(=O)c3ccccc3)cc2)[C@@H](NC(=O)Cc2ccc(OC)cc2)c2cc(OCCCO)ccc2N1C(=O)Cc1ccc(OC)cc1 | 0.276 | 0.676 | 0.949 | -1.52 (inactive) | 0.371 | 0.283 | -0.137 | 0.321 | -0.177 | 0.962 | 1.06 | -1.06 | 0.39 | 1.31 | 0.655 | -0.0643 | -0.156 | 1.1 | 0.743 | 0.978
C=CCC(OC(C)=O)[C@@H]1[C@@H](N(Cc2ccc(-c3ccccc3)cc2)C(=O)c2ccc(-c3ccccc3)cc2)c2cc(OCCCO)ccc2N1C(=O)c1ccc(-c2ccccc2)cc1 (stereo not given in full) | -0.104 | 0.603 | 0.672 | -1.34 (inactive) | -0.132 | -0.0347 | -0.137 | 0.145 | -0.141 | 1.11 | -0.172 | 0.967 | 0.337 | 0.681 | 0.92 | -0.11 | -0.324 | 0.347 | 0.315 | 0.459
C=CCN1C(=O)[C@@]2(O[C@@H](CCn3cc(CCO)nn3)[C@H]([Si](C)(C)c3ccc(OC)cc3)[C@H]2C)c2cc(N3C(=O)c4cccc5cccc3c45)ccc21 | 0.579 | 0.13 | -0.224 | -3.34 (inactive) | 0.466 | 0.308 | 0.234 | 0.688 | 0.315 | 0.58 | 0.51 | -5.22 | -0.165 | 1.37 | 0.258 | 0.0733 | -0.138 | 0.473 | 0.482 | 1.6
NCCCCCNC(=O)[C@H]1C[C@H]2C(=O)NCC(=O)N2[C@H]1c1ccc(O)cc1 | 1.02 | 0.154 | 0.212 | -0.25 (inactive) | 1.37 | 1.31 | 0.383 | 1.07 | 1.74 | 0.324 | 0.861 | 0.245 | 1.49 | 1.53 | 0.954 | -0.0981 | -0.206 | -0.216 | 0.712 | 2.71
CC(C)CNC(=O)[C@@H]1c2ccccc2C(=O)N(Cc2ccc(OC(F)(F)F)cc2)[C@H]1c1ccc(CO)cc1 | 1.46 | 0.799 | 0.922 | -0.787 (inactive) | 0.64 | 1.28 | 0.346 | 1.26 | 0.407 | 0.254 | -0.491 | -0.913 | 0.569 | 0.986 | -0.614 | 0.0519 | -0.0234 | 0.327 | 1.69 | 1.74

Reference: PubChem BioAssay
